In the library only some 7.1% were active in any assay of this set; here they are far more common.
MCF10A rereplic: induces DNA re-replication in MCF 10a normal breast cells; MCF 10A DNA re-replication, Hoechst nuclear intensity, 48 h; Potency, µM (series often up to 46.1 µM), most hits filed as activators; hit rate 2.9% among 350,000; AID 624296; further: nearly all actives have a fitted effect of over 50% in size
ELG1 repair inh: ELG1-dependent DNA repair inhibition; HEK293T ELG1-luciferase reporter, luminescence, 16 h; DNA damage induced by 5-fluorouridine; Potency, µM (series often up to 46.1 µM), most hits filed as inhibitors; hit rate 2.3% among 330,000; further: nearly all actives have a fitted effect of over 55% in size
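HEK293T cells expressing luciferase-tagged ELG1 (2,000/well) received 5-Fluorouridine plus compound or DMSO for 16 hr at 37 °C. Luciferase was read by ONE-Glo luminescence after 30 min at room temperature.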
p53 reactivation: mutant p53 re-activation in reporter cells; Potency, µM (top dose mostly 92.2 µM), actives largely listed as activators; hit rate 0.063% among 320,000; H1299 p53-A138V BP100-luciferase reporter, luminescence, 24 h; further: nearly all actives have a fitted effect of over 45% in size
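p53-null H1299 cells stably carrying temperature-sensitive p53-A138V and a BP100-luciferase reporter were pinned with compounds (4-point, 1:5 series) and held 24 hrs at 37 deg C. Luminescence was read 10 min after detection reagent.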
A-T KAP1 phos: candidate therapy for ataxia-telangiectasia. F2112 A-T fibroblasts, KAP-1 phosphorylation AlphaLISA; neocarzinostatin DNA damage 30 min before lysis. Potency, µM (top dose mostly 57.5 µM), hits mostly activators. hit rate 0.19% among 320,000. AID 485349; further: nearly all actives have a fitted effect of over 45% in size
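ATM-like activity read as KAP-1 phosphorylation via AlphaLISA donor/acceptor antibody pairs after lysis and 6 hr at 25C. Cells were ATM-null patient fibroblasts (F2112, hTERT), dosed 60 min, then exposed to the DSB inducer NCS for 30 min.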
ELG1 genotox: genotoxicity induction in ELG1-luciferase HEK293T cells; HEK293T ELG1-luciferase reporter, luminescence, 16 h; AID 504466; hit rate 1.3% among 330,000; Potency, µM (top dose mostly 46 µM), hits mostly activators; further: nearly all actives have a fitted effect of over 60% in size
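ELG1-luciferase HEK293T cells, 2,000/well; compound pinned in; 16 hr, 37 °C, 5% CO2; ONE-Glo, 30 min RT; luminescence on CCD imager.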
SW480 rerep: induces DNA re-replication in SW480 colon adenocarcinoma cells; Potency, µM (top dose mostly 46.1 µM), hits mostly activators; SW480 DNA re-replication, Hoechst DNA content imaging, 48 h; hit rate 1.8% among 340,000; further: nearly all actives have a fitted effect of over 55% in size
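SW480 cells exposed to compounds for 48 hr at 37 C, 5% CO2, then Hoechst-stained 40 min. Nuclear DNA content imaged by fluorescence scanning (405 nm excitation, 500-530 nm emission); re-replication scored as increased high-intensity nuclei.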
Large screens that a line does not name were inactive. The call rests on the fitted dose curve; in most records, active means well fitted curve in the direction sought with a large enough effect; inconclusive means small, poorly fitted or top-dose-only effect, or another doubt; inactive means no such curve, though single readings can be large; an effect the other way counts as inactive or inconclusive.

Cc1ccc(NC(=O)c2scc3c2CCCC3)cc1	MCF10A rereplic inconclusive, ELG1 repair inh inconclusive, p53 reactivation inconclusive, ELG1 genotox 1.8µM, SW480 rerep inconclusive
COc1cc2c(cc1OC)[C@@H]1O[C@](CCCCN3C(=O)c4ccccc4C3=O)(C2)Oc2cc(C)n(-c3ccccc3)c(=O)c21	none (no result: MCF10A rereplic, ELG1 repair inh, p53 reactivation, ELG1 genotox, SW480 rerep)
Cc1ccc(CNc2oc(COc3ccccc3Cl)nc2C#N)cc1	MCF10A rereplic 4.1µM, SW480 rerep 12µM
CC(=O)OC[C@]12CC[C@H]3[C@@](C)(CC[C@H]4C(C)(C)CCC[C@]34C)[C@@H]1C[C@H](C1=CC(=O)O[C@H]1OC(C)=O)O2	ELG1 repair inh inconclusive, A-T KAP1 phos 35µM (no result: MCF10A rereplic, SW480 rerep)
COc1ccc(Nc2nc(N)nc(CSC(=S)N3CCN(c4ccccc4)CC3)n2)cc1	ELG1 repair inh 12µM
Cc1ccc(/C=C\c2nccc3c2[nH]c2ccccc23)cc1	MCF10A rereplic 9.2µM, ELG1 repair inh inconclusive, ELG1 genotox inconclusive, SW480 rerep 20.6µM
CCOC(=O)C1C(C(=O)OC)=C(C2=CCCCC2)c2ccccc2N1S(=O)(=O)C(F)(F)F (configuration not stated)	MCF10A rereplic inconclusive, ELG1 repair inh 18.3µM
C=CC[C@@H](CC(=O)N(CCO)Cc1ccccc1)C(=O)N[C@H](COC(=O)[C@@H](CC=C)CC(=O)OC(C)(C)C)Cc1c[nH]c2ccccc12	MCF10A rereplic 10µM, ELG1 repair inh 18µM
COc1ccc(OCCSc2nnc3sc4ccccc4n23)cc1	MCF10A rereplic 6.51µM, ELG1 repair inh inconclusive, p53 reactivation inconclusive, SW480 rerep inconclusive
CCCCC(CC)c1nnc(NC(=O)c2cccs2)s1 (configuration not stated)	none
CCN(Cc1ccc(OC)c(F)c1)C(=O)/C=C/c1ccc(S(=O)(=O)N2CCOCC2)cc1	ELG1 repair inh inconclusive
CC(NC(=O)C1CCCN1S(=O)(=O)c1cccc2nsnc12)c1ccccc1 (configuration not stated)	none
O=C(NCC(c1cccnc1)N1CCN(c2ccccc2F)CC1)OCc1ccccc1 (configuration not stated)	ELG1 repair inh 23µM (no result: A-T KAP1 phos)
C=CCn1c(CCC(=O)O)ccc1-c1ccc(OC)cc1	none
CCn1nc(NC(=O)Cc2ccc(OC)cc2)c2cc3cccc(C)c3nc21	MCF10A rereplic 4.11µM, SW480 rerep inconclusive
CC(C)(C)c1ccc(OCC(=O)Nc2ccncc2)c(Br)c1	MCF10A rereplic 15µM (no result: p53 reactivation)
CC(C)(C)n1cnc2cc(NC(=O)c3ccc(Cl)cc3)ccc21	MCF10A rereplic inconclusive, ELG1 repair inh inconclusive, ELG1 genotox 2.91µM (no result: p53 reactivation)
CCOC(=O)N1CCN(C(=O)c2cn(C)c(=O)c3c2c2ccccc2n3C)CC1	ELG1 repair inh inconclusive
c1ccc(Cn2c(-c3ccccc3)c[n+]3c2SCCC3)cc1	ELG1 repair inh 13µM
Cc1cccc(NC(=O)COn2nnc3ccc(S(C)(=O)=O)cc32)c1	none
COC(=O)c1c(C)[nH]c(C(=O)N2CCN(c3ccc(OC)cc3)CC2)c1C	none (no result: MCF10A rereplic, SW480 rerep)
O=CNC1(c2ccccc2)CCCCC1	none (no result: ELG1 repair inh, p53 reactivation, A-T KAP1 phos, ELG1 genotox)
Cn1cccc1/C=N/NC(=O)c1cc(-c2cccs2)nc2ccccc12	MCF10A rereplic 5.8µM, ELG1 repair inh inconclusive, SW480 rerep 14.6µM
CCOC(=O)c1[nH]c(C)c(C(=O)OCC(=O)N2CCc3ccccc32)c1C	MCF10A rereplic 23µM
COc1ccc(C2CC(=O)c3cnc(N)nc3C2)c(OC)c1 (configuration not stated)	none
N#CC1=C(N)Oc2c(ccc3cccnc23)C1c1ccccc1 (configuration not stated)	MCF10A rereplic 15µM, ELG1 repair inh 13µM, SW480 rerep 5.2µM
O=c1c(Cc2c(F)cccc2Cl)c(O)ccn1C1CCCCCC1	MCF10A rereplic 0.18µM
Cn1nnnc1Sc1ncnc2scc(-c3ccccc3Br)c12	ELG1 repair inh inconclusive, SW480 rerep inconclusive
CCn1nc(NC(C)=O)c2cc3cccc(C)c3nc21	none
CCc1cc(=O)oc2c(C)c(O[C@@H]3O[C@H](CO)[C@@H](O)[C@H](O)[C@H]3O)ccc12	SW480 rerep inconclusive
NN=C1c2ccccc2C(=O)C1C(=O)C(c1ccccc1)c1ccccc1 (configuration not stated)	MCF10A rereplic 12µM (no result: ELG1 repair inh, p53 reactivation, A-T KAP1 phos, ELG1 genotox)
CO/N=C/C(=N\Nc1ccc(C)cc1)C(=O)c1ccc(OC)cc1	MCF10A rereplic 2.59µM, ELG1 repair inh inconclusive, SW480 rerep inconclusive
Cn1nnnc1Sc1ncnc2scc(Br)c12	MCF10A rereplic 3.7µM, ELG1 repair inh inconclusive, SW480 rerep 4.6µM
CC(C)c1ccc(O)c(NC(=S)NC(=O)c2cccnc2)c1	MCF10A rereplic inconclusive
Cn1cnc([N+](=O)[O-])c1Sc1ncnc2nc[nH]c12	MCF10A rereplic inconclusive, ELG1 repair inh 0.21µM, p53 reactivation inconclusive
O=C(N/N=C\c1ccc(Cl)s1)C1COc2ccccc2O1 (configuration not stated)	MCF10A rereplic inconclusive, ELG1 repair inh inconclusive, SW480 rerep 16.4µM
CC(/C=C/c1ccc(C)o1)=C\C(=O)O	MCF10A rereplic 23.1µM
CC(C)(NC(=O)c1ccccc1)c1nc2ccccc2s1	none
COc1ccc(/C=C2\SC(=S)N(CCC(=O)NCCCn3ccnc3)C2=O)cc1	none
COc1cccc(C2CNC3(CCCC(C)C3)c3[nH]c4ccccc4c32)c1OC (configuration not stated)	MCF10A rereplic 18.4µM
CCn1c(N2CCN(S(=O)(=O)c3ccc(Cl)cc3)CC2)nc2ccccc21	ELG1 repair inh 14.6µM

From PubChem
